# Experimental data taken from PMC7862700, “An all-to-all approach to the identification of sequence-specific readers for epigenetic DNA modifications on cytosine”.
# How the values were obtained:
# Experiment in all cases: DAPPL (digital affinity profiling via proximity ligation, sequencing); 10 mM Tris-HCl pH 7.5, 50 mM NaCl, 1 mM DTT, 4% glycerol, room temperature, 30 min; GST-TFs on glutathione beads, 16-mer random dsDNA library, 0.1% formaldehyde crosslink after washing; high values mean tight binding
# [1] = target: T1, FEV (Homo sapiens, UniProt Q99581 1-238); settings: protein: recombinant; tags: N-terminal GST; dsDNA, one strand shown
# T1 sequence: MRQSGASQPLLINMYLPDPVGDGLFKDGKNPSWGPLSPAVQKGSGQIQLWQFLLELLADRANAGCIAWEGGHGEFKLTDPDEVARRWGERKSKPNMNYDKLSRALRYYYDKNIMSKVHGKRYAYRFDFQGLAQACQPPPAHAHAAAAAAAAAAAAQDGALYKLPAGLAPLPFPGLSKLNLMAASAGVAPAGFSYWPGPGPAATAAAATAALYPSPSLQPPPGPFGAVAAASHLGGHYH
# Outline: (§1)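 Each value of binding signal is a hexamer's read frequency for a factor divided by the same hexamer's frequency in the tag-only sample. Barcoded, bead-captured GST fusions of human transcription factors made in yeast were pooled with that sample and incubated with 200 nmole of a random double-stranded 16-mer DNA library in Tris/NaCl/DTT/glycerol buffer at room temperature for 30 min. Washing, 0.1% formaldehyde crosslinking, proximity ligation, PCR and Illumina NextSeq500 sequencing followed.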
# [2] = target: ETV5 (Homo sapiens, UniProt P41161 1-510); settings: protein: recombinant; tags: N-terminal GST; dsDNA, one strand shown
# Chain of ETV5 (P41161 whole entry): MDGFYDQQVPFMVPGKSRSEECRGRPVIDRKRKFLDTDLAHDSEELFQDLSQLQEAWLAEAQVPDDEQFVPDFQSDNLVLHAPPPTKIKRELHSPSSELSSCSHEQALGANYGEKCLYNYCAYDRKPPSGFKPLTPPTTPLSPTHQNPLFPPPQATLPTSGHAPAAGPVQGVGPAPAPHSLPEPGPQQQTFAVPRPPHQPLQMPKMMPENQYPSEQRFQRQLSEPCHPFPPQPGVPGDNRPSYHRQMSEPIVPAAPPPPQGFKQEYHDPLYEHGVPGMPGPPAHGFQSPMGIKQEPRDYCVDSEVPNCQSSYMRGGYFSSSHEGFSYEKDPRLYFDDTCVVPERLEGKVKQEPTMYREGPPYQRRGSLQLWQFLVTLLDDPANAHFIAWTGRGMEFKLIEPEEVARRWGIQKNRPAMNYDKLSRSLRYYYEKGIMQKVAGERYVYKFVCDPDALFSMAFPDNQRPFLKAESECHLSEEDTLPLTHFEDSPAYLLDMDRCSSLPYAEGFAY
# Outline: as §1
# [3] = target: HSF1 (Homo sapiens, UniProt Q00613 1-529); settings: protein: recombinant; tags: N-terminal GST; chain copies: 3; dsDNA, one strand shown
# Chain of HSF1 (Q00613 whole entry): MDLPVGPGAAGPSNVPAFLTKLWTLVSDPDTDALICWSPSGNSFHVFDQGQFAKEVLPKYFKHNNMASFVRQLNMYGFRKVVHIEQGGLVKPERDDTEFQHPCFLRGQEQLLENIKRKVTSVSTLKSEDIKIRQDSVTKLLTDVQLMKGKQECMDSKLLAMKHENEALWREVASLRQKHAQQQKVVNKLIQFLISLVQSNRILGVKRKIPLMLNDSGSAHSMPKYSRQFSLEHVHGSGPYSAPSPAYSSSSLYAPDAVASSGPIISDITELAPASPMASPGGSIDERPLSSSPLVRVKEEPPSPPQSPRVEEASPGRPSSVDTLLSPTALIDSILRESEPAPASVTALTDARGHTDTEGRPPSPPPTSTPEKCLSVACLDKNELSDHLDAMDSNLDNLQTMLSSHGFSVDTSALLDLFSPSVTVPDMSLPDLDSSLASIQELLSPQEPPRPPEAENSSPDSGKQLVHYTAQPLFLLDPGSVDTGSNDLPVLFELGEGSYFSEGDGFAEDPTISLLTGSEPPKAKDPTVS
# Outline: as §1
# [4] = target: T2, SPIC (Homo sapiens, UniProt Q8N5J4 1-248); settings: protein: recombinant; tags: N-terminal GST; dsDNA, one strand shown
# T2 sequence: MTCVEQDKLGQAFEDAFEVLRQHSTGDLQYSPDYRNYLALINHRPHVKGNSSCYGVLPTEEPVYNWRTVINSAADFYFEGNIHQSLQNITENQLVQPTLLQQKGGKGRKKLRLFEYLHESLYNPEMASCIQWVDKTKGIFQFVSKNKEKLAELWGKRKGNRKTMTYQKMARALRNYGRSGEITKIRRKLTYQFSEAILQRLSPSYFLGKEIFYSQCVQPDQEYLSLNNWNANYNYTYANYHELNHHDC
# Outline: as §1
# [5] = target: ELF4 (Homo sapiens, UniProt Q99607 1-663); settings: protein: recombinant; tags: N-terminal GST; dsDNA, one strand shown
# Chain of ELF4 (Q99607 whole entry): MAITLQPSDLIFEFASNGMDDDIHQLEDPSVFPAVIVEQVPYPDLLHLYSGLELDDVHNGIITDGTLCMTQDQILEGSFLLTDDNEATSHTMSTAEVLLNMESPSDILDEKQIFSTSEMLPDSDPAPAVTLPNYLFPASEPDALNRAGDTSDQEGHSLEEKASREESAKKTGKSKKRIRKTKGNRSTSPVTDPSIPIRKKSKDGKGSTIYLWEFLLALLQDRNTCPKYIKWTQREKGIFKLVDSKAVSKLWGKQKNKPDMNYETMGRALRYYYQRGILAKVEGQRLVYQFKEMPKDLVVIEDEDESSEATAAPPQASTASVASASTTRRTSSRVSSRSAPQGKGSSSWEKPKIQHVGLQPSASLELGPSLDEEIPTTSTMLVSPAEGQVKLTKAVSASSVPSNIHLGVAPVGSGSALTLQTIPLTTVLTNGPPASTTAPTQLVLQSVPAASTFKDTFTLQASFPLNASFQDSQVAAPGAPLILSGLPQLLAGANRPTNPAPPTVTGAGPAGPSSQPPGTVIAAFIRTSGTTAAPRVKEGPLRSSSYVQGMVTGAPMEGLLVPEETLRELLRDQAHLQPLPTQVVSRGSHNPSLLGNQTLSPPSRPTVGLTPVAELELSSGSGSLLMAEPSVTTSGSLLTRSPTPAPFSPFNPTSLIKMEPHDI
# Outline: as §1
# [6] = target: T3, ELK4 (Homo sapiens, UniProt P28324-2 1-405); settings: protein: recombinant; tags: N-terminal GST; dsDNA, one strand shown
# T3 sequence: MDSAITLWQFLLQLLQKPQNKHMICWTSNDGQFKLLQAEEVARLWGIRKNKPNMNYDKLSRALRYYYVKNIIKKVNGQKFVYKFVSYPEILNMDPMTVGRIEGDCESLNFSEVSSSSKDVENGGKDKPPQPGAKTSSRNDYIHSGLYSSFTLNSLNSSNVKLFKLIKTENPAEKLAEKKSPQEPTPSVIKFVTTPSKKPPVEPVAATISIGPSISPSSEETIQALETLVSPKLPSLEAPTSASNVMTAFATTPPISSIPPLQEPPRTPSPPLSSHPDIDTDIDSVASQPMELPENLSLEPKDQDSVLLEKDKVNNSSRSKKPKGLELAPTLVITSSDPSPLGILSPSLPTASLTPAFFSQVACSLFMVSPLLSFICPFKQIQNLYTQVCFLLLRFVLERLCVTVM
# Outline: as §1
# [7] = target: T4, ETV2 (Homo sapiens, UniProt O00321 1-342); settings: protein: recombinant; tags: N-terminal GST; dsDNA, one strand shown
# T4 sequence: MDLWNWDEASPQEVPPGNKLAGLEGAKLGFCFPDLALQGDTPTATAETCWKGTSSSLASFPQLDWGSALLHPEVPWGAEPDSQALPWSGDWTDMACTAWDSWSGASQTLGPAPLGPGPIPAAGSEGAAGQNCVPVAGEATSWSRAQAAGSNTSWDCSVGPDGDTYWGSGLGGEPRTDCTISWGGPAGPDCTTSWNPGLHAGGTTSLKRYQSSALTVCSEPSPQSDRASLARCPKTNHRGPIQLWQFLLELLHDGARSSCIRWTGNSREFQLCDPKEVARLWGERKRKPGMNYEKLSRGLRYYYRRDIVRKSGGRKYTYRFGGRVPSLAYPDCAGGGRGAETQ
# Outline: as §1
# [8] = target: T5, ELF3 (Homo sapiens, UniProt P78545 1-371); settings: protein: recombinant; tags: N-terminal GST; dsDNA, one strand shown
# T5 sequence: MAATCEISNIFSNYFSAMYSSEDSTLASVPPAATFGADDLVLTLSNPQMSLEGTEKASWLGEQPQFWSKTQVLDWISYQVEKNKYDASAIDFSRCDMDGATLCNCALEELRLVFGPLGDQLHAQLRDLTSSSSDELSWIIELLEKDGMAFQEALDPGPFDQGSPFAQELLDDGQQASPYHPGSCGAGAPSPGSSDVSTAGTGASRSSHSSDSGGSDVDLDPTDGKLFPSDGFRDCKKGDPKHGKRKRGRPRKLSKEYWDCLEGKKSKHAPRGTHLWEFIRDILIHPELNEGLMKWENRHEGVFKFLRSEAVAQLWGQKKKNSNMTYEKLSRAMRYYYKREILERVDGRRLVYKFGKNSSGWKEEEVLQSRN
# Outline: as §1
# [9] = target: CRX (Homo sapiens, UniProt O43186 1-299); settings: protein: recombinant; tags: N-terminal GST; dsDNA, one strand shown
# Chain of CRX (O43186 whole entry): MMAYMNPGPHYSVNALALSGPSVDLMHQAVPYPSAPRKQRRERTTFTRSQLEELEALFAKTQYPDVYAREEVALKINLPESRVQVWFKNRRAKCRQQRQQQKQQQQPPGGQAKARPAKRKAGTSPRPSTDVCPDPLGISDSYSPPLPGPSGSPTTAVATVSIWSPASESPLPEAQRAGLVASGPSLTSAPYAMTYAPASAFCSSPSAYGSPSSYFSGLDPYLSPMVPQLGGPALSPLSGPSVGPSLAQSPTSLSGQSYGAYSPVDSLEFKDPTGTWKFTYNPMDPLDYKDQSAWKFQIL
# Outline: as §1
# [10] = target: ETV1 (Homo sapiens, UniProt P50549 1-477); settings: protein: recombinant; tags: N-terminal GST; dsDNA, one strand shown
# Chain of ETV1 (P50549 whole entry): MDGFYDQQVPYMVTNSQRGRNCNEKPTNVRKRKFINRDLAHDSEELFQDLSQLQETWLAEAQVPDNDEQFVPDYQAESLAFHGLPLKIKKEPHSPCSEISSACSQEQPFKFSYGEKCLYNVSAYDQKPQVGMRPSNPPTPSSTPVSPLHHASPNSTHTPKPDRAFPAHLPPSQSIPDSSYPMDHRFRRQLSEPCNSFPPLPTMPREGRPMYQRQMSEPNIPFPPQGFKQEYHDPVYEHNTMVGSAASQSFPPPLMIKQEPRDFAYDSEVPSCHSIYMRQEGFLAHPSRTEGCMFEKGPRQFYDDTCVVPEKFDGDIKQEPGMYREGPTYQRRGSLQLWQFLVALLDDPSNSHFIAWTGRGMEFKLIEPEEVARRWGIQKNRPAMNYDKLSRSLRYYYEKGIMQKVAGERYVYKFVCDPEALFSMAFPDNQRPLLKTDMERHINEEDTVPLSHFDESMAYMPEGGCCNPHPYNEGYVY
# Outline: as §1
# [11] = target: T6, ERF (Homo sapiens, UniProt P50548 1-548); settings: protein: recombinant; tags: N-terminal GST; dsDNA, one strand shown
# T6 sequence: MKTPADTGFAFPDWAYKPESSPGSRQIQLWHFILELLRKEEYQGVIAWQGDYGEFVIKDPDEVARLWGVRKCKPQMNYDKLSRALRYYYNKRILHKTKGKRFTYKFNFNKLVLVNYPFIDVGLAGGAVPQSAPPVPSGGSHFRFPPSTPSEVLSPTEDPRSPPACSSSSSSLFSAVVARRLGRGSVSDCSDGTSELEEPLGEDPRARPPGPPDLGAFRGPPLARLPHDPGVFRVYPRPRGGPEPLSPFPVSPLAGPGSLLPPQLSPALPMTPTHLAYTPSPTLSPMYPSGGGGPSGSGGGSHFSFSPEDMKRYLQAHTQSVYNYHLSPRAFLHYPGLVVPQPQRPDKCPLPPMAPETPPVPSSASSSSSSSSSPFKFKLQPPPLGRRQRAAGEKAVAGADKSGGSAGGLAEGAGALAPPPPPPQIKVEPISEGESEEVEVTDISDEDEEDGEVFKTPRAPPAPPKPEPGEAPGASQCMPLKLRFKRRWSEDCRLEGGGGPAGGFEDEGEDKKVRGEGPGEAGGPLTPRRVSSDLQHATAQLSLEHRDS
# Outline: as §1
# [12] = target: T7, ETV3L (Homo sapiens, UniProt Q6ZN32 1-361); settings: protein: recombinant; tags: N-terminal GST; dsDNA, one strand shown
# T7 sequence: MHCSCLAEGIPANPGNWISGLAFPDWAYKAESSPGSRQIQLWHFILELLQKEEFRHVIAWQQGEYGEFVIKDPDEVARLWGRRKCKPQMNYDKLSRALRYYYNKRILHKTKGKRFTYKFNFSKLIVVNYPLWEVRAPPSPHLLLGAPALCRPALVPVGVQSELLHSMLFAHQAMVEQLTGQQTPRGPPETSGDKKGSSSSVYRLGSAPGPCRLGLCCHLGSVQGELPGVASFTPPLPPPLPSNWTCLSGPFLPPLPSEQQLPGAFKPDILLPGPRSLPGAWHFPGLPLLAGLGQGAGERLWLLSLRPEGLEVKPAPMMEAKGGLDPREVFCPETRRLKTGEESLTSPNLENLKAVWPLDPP
# Outline: as §1
# [13] = target: T8, ETS2 (Homo sapiens, UniProt P15036 1-469); settings: protein: recombinant; tags: N-terminal GST; dsDNA, one strand shown
# T8 sequence: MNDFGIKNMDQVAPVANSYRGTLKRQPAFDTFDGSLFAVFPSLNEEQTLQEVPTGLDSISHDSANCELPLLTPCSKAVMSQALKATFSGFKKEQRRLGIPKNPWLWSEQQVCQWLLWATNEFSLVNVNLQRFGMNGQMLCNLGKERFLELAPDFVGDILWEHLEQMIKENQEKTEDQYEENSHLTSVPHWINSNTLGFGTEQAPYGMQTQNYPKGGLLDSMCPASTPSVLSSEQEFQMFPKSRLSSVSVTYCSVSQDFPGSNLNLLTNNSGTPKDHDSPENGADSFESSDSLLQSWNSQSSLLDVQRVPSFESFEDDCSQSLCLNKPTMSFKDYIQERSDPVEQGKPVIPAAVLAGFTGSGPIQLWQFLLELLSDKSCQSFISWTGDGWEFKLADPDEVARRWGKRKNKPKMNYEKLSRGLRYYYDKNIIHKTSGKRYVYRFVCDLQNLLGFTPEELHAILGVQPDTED
# Outline: as §1
# [14] = target: T9, SPDEF (Homo sapiens, UniProt O95238 1-335); settings: protein: recombinant; tags: N-terminal GST; dsDNA, one strand shown
# T9 sequence: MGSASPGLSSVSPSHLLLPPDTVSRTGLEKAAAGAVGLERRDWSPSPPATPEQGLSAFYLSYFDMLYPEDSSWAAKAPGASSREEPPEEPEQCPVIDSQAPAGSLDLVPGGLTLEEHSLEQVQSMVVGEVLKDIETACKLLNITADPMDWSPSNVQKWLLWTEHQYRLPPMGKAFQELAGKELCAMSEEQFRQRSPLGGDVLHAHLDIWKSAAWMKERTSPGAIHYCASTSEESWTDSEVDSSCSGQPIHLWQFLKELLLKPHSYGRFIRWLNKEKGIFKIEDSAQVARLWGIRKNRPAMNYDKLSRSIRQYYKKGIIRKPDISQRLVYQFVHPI
# Outline: as §1
# [15] = target: T10, ETV7 (Homo sapiens, UniProt Q9Y603 1-341); settings: protein: recombinant; tags: N-terminal GST; dsDNA, one strand shown
# T10 sequence: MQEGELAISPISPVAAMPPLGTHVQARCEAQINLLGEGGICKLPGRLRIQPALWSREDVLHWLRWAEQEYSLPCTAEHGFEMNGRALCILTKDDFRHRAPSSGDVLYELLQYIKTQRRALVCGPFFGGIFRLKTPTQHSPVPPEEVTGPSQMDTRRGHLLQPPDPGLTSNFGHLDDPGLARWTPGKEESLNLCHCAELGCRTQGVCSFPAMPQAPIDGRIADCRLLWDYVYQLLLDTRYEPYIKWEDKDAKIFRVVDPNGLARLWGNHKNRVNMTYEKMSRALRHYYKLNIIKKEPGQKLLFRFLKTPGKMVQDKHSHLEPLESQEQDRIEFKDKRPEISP
# Outline: as §1
# [16] = target: T11, ELF5 (Homo sapiens, UniProt Q9UKW6-2 1-255); settings: protein: recombinant; tags: N-terminal GST; dsDNA, one strand shown
# T11 sequence: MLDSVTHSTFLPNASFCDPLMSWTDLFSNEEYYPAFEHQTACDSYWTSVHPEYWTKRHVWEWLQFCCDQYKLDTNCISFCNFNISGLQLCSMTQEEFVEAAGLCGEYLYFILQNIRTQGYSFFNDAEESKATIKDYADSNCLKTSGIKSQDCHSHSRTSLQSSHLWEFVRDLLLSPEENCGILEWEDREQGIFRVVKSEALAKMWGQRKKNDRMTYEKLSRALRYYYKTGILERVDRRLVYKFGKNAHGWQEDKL
# Outline: as §1
# [17] = target: T12, ETV3 (Homo sapiens, UniProt P41162-2 1-143); settings: protein: recombinant; tags: N-terminal GST; dsDNA, one strand shown
# T12 sequence: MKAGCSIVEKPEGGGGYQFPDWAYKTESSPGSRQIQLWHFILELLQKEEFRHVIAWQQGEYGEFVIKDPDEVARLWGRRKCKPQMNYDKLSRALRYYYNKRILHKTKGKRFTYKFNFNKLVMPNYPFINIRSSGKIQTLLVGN
# Outline: as §1
# [18] = target: ETV6 (Homo sapiens, UniProt P41212 1-452); settings: protein: recombinant; tags: N-terminal GST; dsDNA, one strand shown
# Chain of ETV6 (P41212 whole entry): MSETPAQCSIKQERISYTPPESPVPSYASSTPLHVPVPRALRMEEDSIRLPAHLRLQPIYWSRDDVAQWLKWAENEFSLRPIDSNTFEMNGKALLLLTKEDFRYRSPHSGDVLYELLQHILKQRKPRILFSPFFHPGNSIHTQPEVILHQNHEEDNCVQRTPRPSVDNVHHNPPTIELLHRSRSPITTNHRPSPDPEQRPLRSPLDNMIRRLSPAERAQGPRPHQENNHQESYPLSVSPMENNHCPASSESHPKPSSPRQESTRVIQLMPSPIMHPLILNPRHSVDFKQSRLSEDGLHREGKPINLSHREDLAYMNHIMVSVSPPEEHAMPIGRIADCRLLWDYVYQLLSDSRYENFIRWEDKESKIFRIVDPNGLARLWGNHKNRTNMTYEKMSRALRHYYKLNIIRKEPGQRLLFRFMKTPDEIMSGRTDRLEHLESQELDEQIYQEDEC
# Outline: as §1
sequence,measurement,setting,value
CAAGAT,binding signal,[1],"1.02 fold enrichment (6-mer frequency, TF over GST control)"
same,binding signal,[2],"1.1 fold enrichment (6-mer frequency, TF over GST control)"
same,binding signal,[3],"1.18 fold enrichment (6-mer frequency, TF over GST control)"
same,binding signal,[4],"1.14 fold enrichment (6-mer frequency, TF over GST control)"
same,binding signal,[5],"1.18 fold enrichment (6-mer frequency, TF over GST control)"
same,binding signal,[6],"1.11 fold enrichment (6-mer frequency, TF over GST control)"
same,binding signal,[7],"1.09 fold enrichment (6-mer frequency, TF over GST control)"
same,binding signal,[8],"1.06 fold enrichment (6-mer frequency, TF over GST control)"
same,binding signal,[9],"1.23 fold enrichment (6-mer frequency, TF over GST control)"
same,binding signal,[10],"1.06 fold enrichment (6-mer frequency, TF over GST control)"
same,binding signal,[11],"1.06 fold enrichment (6-mer frequency, TF over GST control)"
same,binding signal,[12],"1.13 fold enrichment (6-mer frequency, TF over GST control)"
same,binding signal,[13],"1.06 fold enrichment (6-mer frequency, TF over GST control)"
same,binding signal,[14],"1.26 fold enrichment (6-mer frequency, TF over GST control)"
same,binding signal,[15],"1.02 fold enrichment (6-mer frequency, TF over GST control)"
same,binding signal,[16],"1.01 fold enrichment (6-mer frequency, TF over GST control)"
same,binding signal,[17],"1.08 fold enrichment (6-mer frequency, TF over GST control)"
same,binding signal,[18],"1.01 fold enrichment (6-mer frequency, TF over GST control)"
